For 40 molecules, Inhibition results are on record in ChEMBL document CHEMBL1157539, “Thousands of chemical starting points for antimalarial lead identification” (Nature, 2010).

The test system of one test is Plasmodium falciparum. Put plainly: GSK_TCMDC: Inhibition of Plasmodium falciparum 3D7 in whole red blood cells, using parasite LDH activity as an index of growth. Test compounds present at 2uM. The class given is functional.
Usually Inhibition stands for the change of the read-out against control, counted positive when it falls. The molecule `CCOC(=O)c1ccc(NC(=O)Nc2cccc(-c3cccc(-c4nc5cccc(C)c5[nH]4)c3)c2)cc1` displayed an Inhibition of 100%.
Still for that read-out and setting: then `O=C(/C=C/c1ccc(Cl)c(Cl)c1)NC1CCN(Cc2cccc(O)c2)CC1.O=C(O)C(F)(F)F`, with 94%.
The same measure, in the same setting: then `O=C(/C=C/c1ccc(Cl)c(Cl)c1)NCCCCCN1CCC(NC(=O)Nc2cccc(C(F)(F)F)c2)CC1`, with 100%; and `Cc1ccc(NC(=O)c2ccc3ncccc3c2)cc1OC1CCN(Cc2ccsc2)C1.O=C(O)C(F)(F)F` (stereo not given), with 88%; and `O=C(Nc1ccc(Cn2ncc(N3CCCNCC3)c(Cl)c2=O)cc1)Nc1ccc(C(F)(F)F)cc1.O=C(O)C(F)(F)F`, with 90%.
Same read-out and setting: the result for `COc1ccc(NC(=O)/C=C/c2ccc(-c3ccccc3)cc2)cc1N1CCN(C)CC1.O=C(O)C(=O)O` reads 90%; that for `Nc1nc(N)c2c(ccc3nn(C4CCCC4)cc32)n1`, 97%.
For `c1ccc2c(c1)ncc1c3ccccc3[nH]c21`, the Inhibition is recorded as 95%.
Still for that read-out and setting: the result for `Cc1cc(-c2cccc3c(C(=O)N4CCc5cc6nccc(N7CCCN(C)CC7)c6cc54)cccc23)cc(C)n1.Cl` reads 100%; that for `CC(=O)c1cccc2cc(C(=O)NC3CCC(CCN4CCc5ccc(C#N)cc5C4)CC3)[nH]c12.Cl` (stereo not given), 100%; that for `CC(C)N1CCCN(C(=O)C2CCN(c3ccc(C(=O)N4CCCC4)cn3)CC2)CC1.Cl`, 86%.
On the same count and under the same terms, the result for `COc1cc(C)nc2ccc(NC(=O)Nc3ccccc3[N+](=O)[O-])cc12` reads 100%.
The same measure, in the same setting: the result for `Cc1ccc(O)cc1Nc1ccnc2cc(-c3ccccc3)ccc12.Cl` reads 100%; that for `FC(F)(F)c1ccc2[nH]c(-c3cccc(-c4cccc(CNCC5CCCO5)c4)c3)nc2c1.O=C(O)C(F)(F)F` (stereo not given), 100%.
Regarding `CCC(C)OC(=O)C1=C(C)NC2=C(C(=O)CC(c3ccc(OC)c(OC)c3)C2)C1c1ccc(O)cc1` (stereo not given), the Inhibition is given as 100%.
The molecule `O=C1Nc2ccccc2/C1=N/NC(=S)N1CCOCC1` came in with an Inhibition of 95%.
Same read-out and setting: then `CCCCOc1ccc(/C=C/c2ccc(-c3c(C)[nH]c(C)c(Cl)c3=O)s2)cc1`, with 97%.
The same measure, in the same setting: the result for `COc1cc(C(C)C)ccc1C1CCN(CCCCNC(=O)c2ccc(NC(=O)c3ccc(Cl)cc3)cc2)CC1.O=C(O)/C=C/C(=O)O` reads 98%; that for `N#Cc1cccc(C(=O)Nc2cccc(-c3ccc(CN4CCC(O)CC4)cc3)c2)c1.O=C(O)C(F)(F)F`, 86%; that for `C1=CN(Cc2ccccc2)C=CC1=C1C=Nc2ccccc21`, 90%.
`O=C(Nc1ccc(-c2nc3ccccc3[nH]2)cc1)C1CCCN(C2CCC2)C1` (stereo not given) came in with an Inhibition of 90%.
Same read-out and setting: the result for `CN(C)c1ccc(-c2csc(C(=O)NCC3CCN(Cc4ccc(C(C)(C)C)cc4)C3)c2)cc1.O=C(O)C(F)(F)F` (stereo not given) reads 97%; that for `Cc1ccc(NC(=O)c2cnc(N3CCN(c4ccncc4)CC3)c(Cl)c2)cc1.O=C(O)C(F)(F)F`, 94%; that for `CC(=O)Nc1ccc(S(=O)(=O)Nc2c(C)cc(Cc3cnc(N)nc3N)cc2C)cc1`, 94%.
Same read-out and setting: then `CC1CC(NCCCNc2cc(=O)c3ccccc3[nH]2)c2c1cc(Cl)c(Cl)c2Cl` (stereo not given), with 98%; and `CN(C)c1ccc(-c2cscc2C(=O)NC2CCCN(Cc3cccnc3)C2)cc1.O=C(O)C(F)(F)F` (stereo not given), with 89%; and `CC1CC1C(=O)NC1CCN(CC2(c3ccccc3)CCCCC2)CC1` (stereo not given), with 97%.
On the same count and under the same terms, the result for `Cn1nc(-c2ccc(NC(=O)Nc3cc(C(F)(F)F)ccc3F)cc2)c2cnc(NCCc3c[nH]cn3)nc21.O=C(O)C(F)(F)F` reads 99%; that for `O=C(N[C@@H](Cc1ccccc1)C(=O)NC1CCCCC1)c1ccc(O)c(-c2cccc(C(F)(F)F)c2)c1`, 96%.
Molecule `COc1cccc(C(=O)NCCc2cccc(Cl)c2)c1Oc1ccccc1` returned an Inhibition of 97%.
On the same count and under the same terms, then `CN(C)CCNC(=O)c1ccc(-c2ccc3c(Nc4ccccc4)c(C(N)=O)cnc3c2)cc1`, with 99%; and `O=C(Nc1ccc(Cl)cc1Cl)NC1CCN(CCCCCNC(=O)C2CC2c2ccc(Cl)c(Cl)c2)CC1` (stereo not given), with 100%.
Still for that read-out and setting: the result for `COc1ccccc1C1CCN(CCCCNC(=O)c2ccc(NC(=O)c3ccc(Cl)cc3)cc2)CC1` reads 95%; that for `CCCc1cc(Cc2cnc(N)nc2N)cc(CCC)c1OC.Cl`, 92%.
Still for that read-out and setting: then `COc1ccc(-c2c(C(F)(F)F)nn(C)c2NC(=O)Nc2ccc(F)cc2F)cc1`, with 100%; and `N#Cc1ccc(C=Cc2nccc3c2[nH]c2ccccc23)cc1`, with 97%.
`Nc1nc(N)c2c(ccc3c2ccn3Cc2ccccn2)n1`: the Inhibition is 90%.
Still for that read-out and setting: then `CCC(=O)Nc1ccc(C(O)CN2CCC3(C=Cc4ccccc4O3)CC2)cc1` (stereo not given), with 93%; and `O=C(Nc1cccc(F)c1)NC1CCN(c2ccnc3cc(Cl)ccc23)C1.O=C(O)C(F)(F)F` (stereo not given), with 100%; and `COc1ccc(CN(C)CC(O)COc2ccc(NC(=O)c3cccc4c(=O)c5cccc(OC)c5[nH]c34)cc2)cc1OC` (stereo not given), with 93%.

In a further test the test system is Plasmodium falciparum. Briefly: GSK_TCMDC: Inhibition of Plasmodium falciparum Dd2 in whole red blood cells, using parasite LDH activity as an index of growth. Test compounds present at 2uM. The class given is functional.
For the molecule `CCOC(=O)c1ccc(NC(=O)Nc2cccc(-c3cccc(-c4nc5cccc(C)c5[nH]4)c3)c2)cc1`, the Inhibition came to 99%.
On the same count and under the same terms, the result for `O=C(/C=C/c1ccc(Cl)c(Cl)c1)NC1CCN(Cc2cccc(O)c2)CC1.O=C(O)C(F)(F)F` reads 0%; that for `O=C(/C=C/c1ccc(Cl)c(Cl)c1)NCCCCCN1CCC(NC(=O)Nc2cccc(C(F)(F)F)c2)CC1`, 11%.
The same measure, in the same setting: the result for `Cc1ccc(NC(=O)c2ccc3ncccc3c2)cc1OC1CCN(Cc2ccsc2)C1.O=C(O)C(F)(F)F` (stereo not given) reads 49%; that for `O=C(Nc1ccc(Cn2ncc(N3CCCNCC3)c(Cl)c2=O)cc1)Nc1ccc(C(F)(F)F)cc1.O=C(O)C(F)(F)F`, 58%; that for `COc1ccc(NC(=O)/C=C/c2ccc(-c3ccccc3)cc2)cc1N1CCN(C)CC1.O=C(O)C(=O)O`, 46%.
On the same count and under the same terms, then `Nc1nc(N)c2c(ccc3nn(C4CCCC4)cc32)n1`, with 3%.
Consider `c1ccc2c(c1)ncc1c3ccccc3[nH]c21`, for which the Inhibition came out at 36%.
The same measure, in the same setting: then `Cc1cc(-c2cccc3c(C(=O)N4CCc5cc6nccc(N7CCCN(C)CC7)c6cc54)cccc23)cc(C)n1.Cl`, with 100%.
The same measure, in the same setting: then `CC(=O)c1cccc2cc(C(=O)NC3CCC(CCN4CCc5ccc(C#N)cc5C4)CC3)[nH]c12.Cl` (stereo not given), with 17%; and `CC(C)N1CCCN(C(=O)C2CCN(c3ccc(C(=O)N4CCCC4)cn3)CC2)CC1.Cl`, with 12%; and `COc1cc(C)nc2ccc(NC(=O)Nc3ccccc3[N+](=O)[O-])cc12`, with 58%.
On the same count and under the same terms, then `Cc1ccc(O)cc1Nc1ccnc2cc(-c3ccccc3)ccc12.Cl`, with 99%; and `FC(F)(F)c1ccc2[nH]c(-c3cccc(-c4cccc(CNCC5CCCO5)c4)c3)nc2c1.O=C(O)C(F)(F)F` (stereo not given), with 96%; and `CCC(C)OC(=O)C1=C(C)NC2=C(C(=O)CC(c3ccc(OC)c(OC)c3)C2)C1c1ccc(O)cc1` (stereo not given), with 97%.
The molecule `O=C1Nc2ccccc2/C1=N/NC(=S)N1CCOCC1` registered an Inhibition of 75%.
The same measure, in the same setting: the result for `CCCCOc1ccc(/C=C/c2ccc(-c3c(C)[nH]c(C)c(Cl)c3=O)s2)cc1` reads 96%; that for `COc1cc(C(C)C)ccc1C1CCN(CCCCNC(=O)c2ccc(NC(=O)c3ccc(Cl)cc3)cc2)CC1.O=C(O)/C=C/C(=O)O`, 99%.
Same read-out and setting: then `N#Cc1cccc(C(=O)Nc2cccc(-c3ccc(CN4CCC(O)CC4)cc3)c2)c1.O=C(O)C(F)(F)F`, with 2%; and `C1=CN(Cc2ccccc2)C=CC1=C1C=Nc2ccccc21`, with 69%; and `O=C(Nc1ccc(-c2nc3ccccc3[nH]2)cc1)C1CCCN(C2CCC2)C1` (stereo not given), with 5%.
The same measure, in the same setting: the result for `CN(C)c1ccc(-c2csc(C(=O)NCC3CCN(Cc4ccc(C(C)(C)C)cc4)C3)c2)cc1.O=C(O)C(F)(F)F` (stereo not given) reads 64%; that for `Cc1ccc(NC(=O)c2cnc(N3CCN(c4ccncc4)CC3)c(Cl)c2)cc1.O=C(O)C(F)(F)F`, 24%.
Molecule `CC(=O)Nc1ccc(S(=O)(=O)Nc2c(C)cc(Cc3cnc(N)nc3N)cc2C)cc1` came in with an Inhibition of 0%.
Same read-out and setting: then `CC1CC(NCCCNc2cc(=O)c3ccccc3[nH]2)c2c1cc(Cl)c(Cl)c2Cl` (stereo not given), with 70%; and `CN(C)c1ccc(-c2cscc2C(=O)NC2CCCN(Cc3cccnc3)C2)cc1.O=C(O)C(F)(F)F` (stereo not given), with 70%.
Same read-out and setting: then `CC1CC1C(=O)NC1CCN(CC2(c3ccccc3)CCCCC2)CC1` (stereo not given), with 95%.
The same measure, in the same setting: the result for `Cn1nc(-c2ccc(NC(=O)Nc3cc(C(F)(F)F)ccc3F)cc2)c2cnc(NCCc3c[nH]cn3)nc21.O=C(O)C(F)(F)F` reads 56%; that for `O=C(N[C@@H](Cc1ccccc1)C(=O)NC1CCCCC1)c1ccc(O)c(-c2cccc(C(F)(F)F)c2)c1`, 36%.
`COc1cccc(C(=O)NCCc2cccc(Cl)c2)c1Oc1ccccc1` displayed an Inhibition of 90%.
Still for that read-out and setting: then `CN(C)CCNC(=O)c1ccc(-c2ccc3c(Nc4ccccc4)c(C(N)=O)cnc3c2)cc1`, with 68%.
Still for that read-out and setting: the result for `O=C(Nc1ccc(Cl)cc1Cl)NC1CCN(CCCCCNC(=O)C2CC2c2ccc(Cl)c(Cl)c2)CC1` (stereo not given) reads 30%; that for `COc1ccccc1C1CCN(CCCCNC(=O)c2ccc(NC(=O)c3ccc(Cl)cc3)cc2)CC1`, 12%; that for `CCCc1cc(Cc2cnc(N)nc2N)cc(CCC)c1OC.Cl`, 1%.
Same read-out and setting: the result for `COc1ccc(-c2c(C(F)(F)F)nn(C)c2NC(=O)Nc2ccc(F)cc2F)cc1` reads 99%; that for `N#Cc1ccc(C=Cc2nccc3c2[nH]c2ccccc23)cc1`, 28%; that for `Nc1nc(N)c2c(ccc3c2ccn3Cc2ccccn2)n1`, 94%.
Take `CCC(=O)Nc1ccc(C(O)CN2CCC3(C=Cc4ccccc4O3)CC2)cc1` (stereo not given): the Inhibition came to 47%.
Same read-out and setting: the result for `O=C(Nc1cccc(F)c1)NC1CCN(c2ccnc3cc(Cl)ccc23)C1.O=C(O)C(F)(F)F` (stereo not given) reads 64%.
On the same count and under the same terms, the result for `COc1ccc(CN(C)CC(O)COc2ccc(NC(=O)c3cccc4c(=O)c5cccc(OC)c5[nH]c34)cc2)cc1OC` (stereo not given) reads 65%.
